Reference: PubChem BioAssay AID1159580 (chemical genetic matrix, 2015)
Where “and” joins values, the source holds several entries; their conditions need not be identical. Equal entries are not always repeated. Hit rate of the full screen: of about 5,500 compounds, about 2,000 (36%) were called active. Another 18% or so got no clear call; they are omitted. Cut-off read from the data, not from the text of the source: active = normalized growth mostly below about 0.91 (no sharp cut-off); inconclusive = no clear call, values can overlap the other calls; inactive = mostly above about 0.92. The list shows a part of the results. Where a SMILES comes first, the peptide text is derived from it. [ ]: non-standard residue; d: D form. Orn = NCCC[CH](N)C(=O)O

Assay: chemical genetic growth profiling, strain panel (AID 1159580);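 note: tested at 20 µM; growth read once vehicle control cultures reached saturation at 30 °C; 1 = growth at the plate median or of vehicle wells; lower values mean less growth of the strain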
Details: S. cerevisiae deletion strains, growth OD

Measured: normalized growth

CC(C)CC1NC(=O)C(CCCN)NC(=O)C(C(C)C)NC(=O)C2CCCN2C(=O)C(Cc2ccccc2)NC(=O)C(CC(C)C)NC(=O)C(CCCN)NC(=O)C(C(C)C)NC(=O)C2CCCN2C(=O)C(Cc2ccccc2)NC1=O (stereo unspecified) (cyclo(FPV[Orn]LFPV[Orn]L); configuration not given here)
inactive: locus YAL013W, strain DEP1, hits give low values 1.01 | locus YAL021C, strain ccr4, hits give low values 0.995 | locus YAL026C, strain drs2, hits give low values 0.911 | locus YAL030W, strain snc1, hits give low values 1.03 | locus YBL061C, strain skt5, hits give low values 1.02 | locus YBR009C, strain hhf1, hits give low values 1.01 | locus YBR021W, strain FUR4, hits give low values 0.931 | locus YBR023C, strain chs3, hits give low values 1.01 | locus YBR171W, strain sec66, hits give low values 1.07 | locus YBR229C, strain ROT2, hits give low values 1.01 | locus YBR231C, strain swc5, hits give low values 0.934 | locus YBR279W, strain paf1, hits give low values 1.02 | locus YCL011C, strain gbp2, hits give low values 1.02 | locus YCL016C, strain dcc1, hits give low values 1 | locus YCL029C, strain bik1, hits give low values 0.986 | locus YCL061C, strain MRC1, hits give low values 1.03 | locus YCL069W, strain vba3, hits give low values 1.03 | locus YCR088W, strain abp1, hits give low values 1.03 | locus YDL005C, strain med2, hits give low values 1.02 | locus YDL035C, strain GPR1, hits give low values 0.992 | locus YDL040C, strain nat1, hits give low values 1.02 | locus YDL074C, strain BRE1, hits give low values 0.964 | locus YDL101C, strain DUN1, hits give low values 1 | locus YDL134C, strain PPH21, hits give low values 1.01 | locus YDR001C, strain nth1, hits give low values 1.03 | locus YDR069C, strain doa4, hits give low values 0.905 | locus YDR101C, strain arx1, hits give low values 0.998 | locus YDR150W, strain NUM1, hits give low values 1.02 | locus YDR159W, strain sac3, hits give low values 1.02 | locus YDR162C, strain NBP2, hits give low values 1.01 | locus YDR297W, strain sur2, hits give low values 1.03 | locus YDR318W, strain mcm21, hits give low values 1.01 | locus YDR334W, strain swr1, hits give low values 1.02 | locus YDR335W, strain msn5, hits give low values 1.05 | locus YDR388W, hits give low values 0.989 | locus YDR392W, strain spt3, hits give low values 0.963 | locus YDR502C, strain sam2, hits give low values 0.997 | locus YEL003W, strain gim4, hits give low values 1.01 | locus YEL037C, strain rad23, hits give low values 1.04 | locus YEL061C, strain CIN8 (second series), hits give low values 1.04 | locus YEL061C, strain CIN8, hits give low values 1.02 | locus YER015W, strain faa2, hits give low values 1.01 | locus YER016W, strain bim1, hits give low values 1.03 | locus YER110C, hits give low values 0.987 | locus YER111C, strain swi4, hits give low values 1.05 | locus YER155C, strain BEM2, hits give low values 0.991 | locus YER167W, strain BCK2, hits give low values 1.02 | locus YFR010W, strain ubp6, hits give low values 1.01 | locus YGL078C, strain dbp3, hits give low values 0.993 | locus YGL167C, strain pmr1, hits give low values 1.04 | locus YGL173C, strain kem1, hits give low values 1.02 | locus YGL227W, strain vid30, hits give low values 1.05 | locus YGL240W, strain doc1, hits give low values 0.992 | locus YGL248W, strain PDE1, hits give low values 1.01 | locus YGL253W, strain hxk2, hits give low values 1.03 | locus YGR078C, strain PAC10, hits give low values 1.07 | locus YGR135W, strain pre9, hits give low values 0.981 | locus YGR229C, strain SMI1, hits give low values 0.844 | locus YGR252W, strain gcn5, hits give low values 0.924 | locus YHR013C, strain ard1, hits give low values 1.1 | locus YHR027C, strain rpn1, hits give low values 1.05 | locus YHR030C, strain SLT2, hits give low values 1 and 0.948 | locus YHR079C, strain IRE1 (second series), hits give low values 1.01 | locus YHR079C, strain IRE1, hits give low values 0.993 | locus YHR094C, strain hxt1, hits give low values 1.01 | locus YHR129C, strain ARP1, hits give low values 1.02 | locus YHR142W, strain chs7, hits give low values 1.02 | locus YIL066C, strain RNR3, hits give low values 0.999 | locus YIL125W, strain kgd1, hits give low values 1 | locus YIR030C, strain dcg1, hits give low values 1 | locus YJL092W, strain hpr5, hits give low values 1.04 | locus YJL095W, strain BCK1 (second series), hits give low values 1.02 | locus YJL095W, strain BCK1, hits give low values 0.965 and 0.972 | locus YJL115W, strain asf1, hits give low values 1.07 | locus YJL129C, strain trk1, hits give low values 1.01 | locus YJL134W, strain LCB3, hits give low values 1.01 | locus YJL154C, strain vps35, hits give low values 1.01 | locus YJL164C, strain tpk1, hits give low values 1.03 | locus YJL166W, strain qcr8, hits give low values 1.02 | locus YJL168C, strain set2, hits give low values 1 | locus YJL187C, strain SWE1 (second series), hits give low values 0.992 | locus YJL187C, strain SWE1, hits give low values 1.04 | locus YJR043C, strain POL32, hits give low values 0.983 | locus YJR066W, strain TOR1, hits give low values 0.935 | locus YJR075W, strain HOC1, hits give low values 1.01
active: locus YDL185W, strain tfp1, hits give low values 0.249 | locus YDL192W, strain arf1, hits give low values 0.104 | locus YDR137W, strain rgp1, hits give low values 0.307 | locus YDR195W, strain ref2 0.363 | locus YER155C, strain BEM2 (second series), hits give low values 0.775 | locus YIL073C, strain SPO22, hits give low values 1.52 [resistant]
